Experimental data published in PubChem BioAssay (NCI).
“And” between values parts separate entries of the source, which are not always exact repeats. Identical values can stand only once. About 83,000 compounds went through this panel and 20% of them were active in at least one assay; those are over-represented in the sample as a whole.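 96-well plates, one dose, 48 hours. Percent growth reported; active if below 10.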 The source made the active and inactive calls.

Columns and labels:
Experiment in all cases: NCI-60 one-dose screen, 48 h (100 = growth as untreated, 0 = no growth, -100 = all killed)
Details in all cases: 10 µM unless noted
NCI-H23 lung = test system: NCI-H23 lung
NCI-H226 lung = test system: NCI-H226 lung
NCI-H322M lung = test system: NCI-H322M lung
HOP-62 NSCLC = test system: HOP-62 NSCLC
NCI-H460 lung = test system: NCI-H460 lung
HOP-92 NSCLC = test system: HOP-92 NSCLC
NCI-H522 lung = test system: NCI-H522 lung
A549/ATCC NSCLC = test system: A549/ATCC NSCLC
786-0 renal = test system: 786-0 renal
COLO 205 colon = test system: COLO 205 colon

Compound | growth (NCI-H23 lung) | growth (NCI-H226 lung) | growth (NCI-H322M lung) | growth (HOP-62 NSCLC) | growth (NCI-H460 lung) | growth (HOP-92 NSCLC) | growth (NCI-H522 lung) | growth (A549/ATCC NSCLC) | growth (786-0 renal) | growth (COLO 205 colon)
CC(C)(C)C(=O)C1CC(C#N)=C2C=Cc3c(ccc4ccccc34)N21 (stereo not given) | 89.2% (inactive) | 77% (inactive) | 101% (inactive) | 88.3% (inactive) | 97.8% (inactive) | 70.7% (inactive) | 83.9% (inactive) | 81.2% (inactive) | 76.6% (inactive) | 93.6% (inactive)
OC(c1ccccc1)(c1ccccc1)C1CCN(c2ccc3nnc(Cl)n3n2)CC1 | 36.8% (inactive) | 11.2% (inactive) | 74.1% (inactive) | 63.7% (inactive) | 19.8% (inactive) | 19.7% (inactive) | -60.4% (active) | 36.3% (inactive) | 41.8% (inactive) | -29.4% (active)
COc1cc(C2CC(c3ccc(F)cc3)=Nc3c(N)nc(N)nc3N2)ccc1Oc1nc(Nc2ccc(F)cc2)nc(N(C)C)n1 (stereo not given) | 70% (inactive) | 85.8% (inactive) | 105% (inactive) | 86.3% (inactive) | 10.1% (inactive) | 36.8% (inactive) | 60.6% (inactive) | 58.5% (inactive) | 43.9% (inactive) | 56.2% (inactive)
FC(F)(F)CN1CCN(CCn2c(C(F)(F)F)cc3c(Cl)ncnc32)CC1 | 16.5% (inactive) | 86.7% (inactive) | -22.9% (active) | 40.2% (inactive) | -41.2% (active) | 72.2% (inactive) | -79.3% (active) | 98.8% (inactive) | 84.6% (inactive) | 70.5% (inactive)
CC(C)(C)c1ccc(OCc2nc3ccccc3n2-c2cccc(N)c2)cc1 | 50.1% (inactive) and 100% (inactive) | 61.1% (inactive) and 103% (inactive) | 94.8% (inactive) and 104% (inactive) | 88.6% (inactive) and 102% (inactive) | 78.2% (inactive) and 109% (inactive) | 41.6% (inactive) and 106% (inactive) | 74.5% (inactive) and 103% (inactive) | 66.6% (inactive) and 107% (inactive) | 80.9% (inactive) and 102% (inactive) | 77.6% (inactive) and 114% (inactive)
Fc1ccccc1CNc1nc(SCCN2CCOCC2)nc2c1cnn2CC(Cl)c1ccc(Br)cc1 (stereo not given) | 45.1% (inactive) | 31.8% (inactive) | 75.2% (inactive) | 40% (inactive) | 17% (inactive) | 26% (inactive) | 58.1% (inactive) | 27.7% (inactive) | 8.8% (active) | -9.47% (active)
Cc1ccc2nc(NC(=O)Nc3cccc(Cl)c3)sc2c1 | 93.8% (inactive) | 96.4% (inactive) | 93.7% (inactive) | 111% (inactive) | 99.1% (inactive) | 119% (inactive) | 94% (inactive) | 106% (inactive) | 107% (inactive) | 117% (inactive)
COc1cc(NC(=O)C(C)C)ccc1C(=O)NC(=S)Nc1ccc(S(N)(=O)=O)cc1 | 102% (inactive) | 115% (inactive) | 99.7% (inactive) | 91.6% (inactive) | 107% (inactive) | 78% (inactive) | 76.3% (inactive) | 106% (inactive) | 79.6% (inactive) | 118% (inactive)
O=C(c1ccc(Cl)cc1)C1[C@H](c2ccccc2Cl)[C@@H](c2ccccc2)NC12C(=O)Nc1ccc(Br)cc12 (stereo not given in full) | -80.5% (active) | -89.1% (active) | -47.3% (active) | -88% (active) | -78.8% (active) | -84.3% (active) | -73.4% (active) | -41.7% (active) | -67% (active) | -83.3% (active)
Cc1ccc(C(=O)Nc2cc(-n3ccnc3C)cc(C(F)(F)F)c2)cc1C#Cc1cnc2cccnn12 | -26.1% (active) | -33.1% (active) | 21% (inactive) | -7.58% (active) | 5.86% (active) | -31.5% (active) | -29.1% (active) | 11.3% (inactive) | 6.68% (active) | -19.9% (active)
COc1ccc(OC)c(Cn2cc(C#N)c(N)c2C(=O)c2ccc(Br)cc2)c1 | 54.4% (inactive) | 64.9% (inactive) | 85.8% (inactive) | 40.2% (inactive) | 41.8% (inactive) | 55.7% (inactive) | -29% (active) | 46.4% (inactive) | 63.9% (inactive) | 30.4% (inactive)
COc1cc(/C=N/NC(=O)c2ccc(OCc3nc4ccc(Cl)cc4[nH]3)cc2)cc(OC)c1OC | 34.7% (inactive) | 35.5% (inactive) | 55.1% (inactive) | 64.2% (inactive) | 44.7% (inactive) | 118% (inactive) | 26.2% (inactive) | 59.2% (inactive) | 29.3% (inactive) | 29.3% (inactive)
COc1cc(CNC(=O)C[C@H](C)CCC=C(C)C)ccc1OCc1cn(-c2ccc(Br)cc2)nn1 | 60.1% (inactive) | 70.2% (inactive) | 99.6% (inactive) | 65.1% (inactive) | 74.2% (inactive) | 45.9% (inactive) | 41.6% (inactive) | 78.6% (inactive) | 68.7% (inactive) | 113% (inactive)
O=C1C=CC(=CC=C2N(Cc3ccc4ccccc4c3)c3ccccc3N2Cc2ccc3ccccc3c2)C=C1 | 5.96% (active) and 26.9% (inactive) | 47.1% (inactive) and 48% (inactive) | 49.3% (inactive) and 59.1% (inactive) | 37.3% (inactive) and 45.3% (inactive) | 15.7% (inactive) and 10.4% (inactive) | 3.18% (active) and -22.2% (active) | -12.5% (active) and 17.7% (inactive) | 30.5% (inactive) and 46.4% (inactive) | 51.2% (inactive) and 69.2% (inactive) | -29.1% (active) and 0.579% (active)
Cc1ccc(Cl)cc1NC(=O)N/C(N)=N/c1nc2ccccc2s1 | -9.8% (active) | 0.832% (active) | 18.6% (inactive) | -11.7% (active) | -8.76% (active) | -23% (active) | -61.9% (active) | -36.9% (active) | -2.48% (active) | -91.1% (active)
COc1ccccc1Nc1nnc(-c2c[nH]c3ccccc23)o1 | 12.6% (inactive) | 47.1% (inactive) | 43.5% (inactive) | 26.3% (inactive) | 10.8% (inactive) | 16.1% (inactive) | -31.5% (active) | 21.9% (inactive) | 9.22% (active) | -38.8% (active)
O=C(Nc1ccc(Br)cc1)Nc1ccc(-c2ccc3c(c2)NC(=O)/C3=C\c2ccc[nH]2)cc1 | 30.7% (inactive) | 66.2% (inactive) | 46.1% (inactive) | 53.1% (inactive) | 8.75% (active) | 92.1% (inactive) | 24.1% (inactive) | 37.7% (inactive) | 61% (inactive) | 57.2% (inactive)
Cn1cc(-c2cc(N)n3nc(-c4c[nH]c5ccc(F)cc45)cc3n2)c2cc(Br)cnc21 | 94.3% (inactive) | 68.6% (inactive) | 80.1% (inactive) | 71.1% (inactive) | 57.5% (inactive) | 27.3% (inactive) | 27.6% (inactive) | 54% (inactive) | 44.4% (inactive) | 119% (inactive)
COc1cc(CNC(=O)C[C@H](C)CCC=C(C)C)ccc1OCc1cn(-c2cccc(C(F)(F)F)c2)nn1 | 79.4% (inactive) | 72.3% (inactive) | 90.1% (inactive) | 88.8% (inactive) | 14.6% (inactive) | 86.1% (inactive) | 83.1% (inactive) | 42.6% (inactive) | 93% (inactive) | 74.2% (inactive)
CN(C)C(=O)c1cc(-c2ccc3ncnc(N4CCc5cc(F)c(Cl)cc54)c3c2)cnc1N | -18.1% (active) | -25.4% (active) | -64.2% (active) | -32.6% (active) | 3.44% (active) | -45.7% (active) | -13.4% (active) | -66.9% (active) | -82.2% (active) | -76.5% (active)
CC1=C(C(=O)Nc2ccccc2)C(c2cccc3ccccc23)n2c(nc3ccccc32)N1 (stereo not given) | 76.7% (inactive) | -39.8% (active) | 44% (inactive) | -61.9% (active) | 27.6% (inactive) | 1.76% (active) | 63.6% (inactive) | 28.2% (inactive) | 6.29% (active) | 95.2% (inactive)
O=C(CSc1nnc(-c2ccc(-c3nc4ccc(Cl)cc4[nH]3)cc2)o1)Nc1ccc(Cl)cc1 | -11.9% (active) | -38.2% (active) | 32.9% (inactive) | -13.6% (active) | -75.8% (active) | 14.7% (inactive) | -1.21% (active) | -36.2% (active) | -39.5% (active) | 45.3% (inactive)
O=C(N=Nc1c(O)[nH]c2ccc(Br)cc12)c1ccc2nc(-c3ccc(Cl)cc3)[nH]c2c1 | -69.4% (active) | 16.6% (inactive) | 6.48% (active) | -55.9% (active) | -19.4% (active) | -9.49% (active) | -47.2% (active) | 14.9% (inactive) | -73.7% (active) | -36.1% (active)
COc1ccc(NC(=O)Cn2c(/C=C/c3cccc(Br)c3)nc3ccccc3c2=O)cc1 | 59.3% (inactive) | 6.61% (active) | 58.1% (inactive) | 2.11% (active) | 32% (inactive) | 11% (inactive) | 42.6% (inactive) | 16.5% (inactive) | -44.4% (active) | 70.4% (inactive)
Nc1nc(-c2ccccc2)c(N=Nc2ccc(Cl)cc2Cl)s1 | -43.8% (active) | -17.4% (active) | 4.7% (active) | -61.9% (active) | -66.8% (active) | -54.1% (active) | -15.3% (active) | 12.5% (inactive) | -51.9% (active) | -16.6% (active)
